KinaseGlo FLuc = Counterscreen for Luciferase (Kinase-Glo TM) Inhibition | Luciferin 4-monooxygenase (Photuris pensylvanica), Q27757 | Kinase-Glo luciferase, ATP luminescence, 8 min | Potency, µM (series often up to 38.3 µM), for the others: at the top dose activity change, negative = inhibition, actives largely listed as inhibitors | 200,000 compounds, 0.28% hits; further: on the % scale 0 is the no-effect control and ±100 the full control effect; nearly all actives have a fitted effect of over 60% in size
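Compounds were added to a substrate mix at pH 7.2 (50 mM imidazole, 10 uM ATP, within the enzyme's linear range), followed by Kinase-Glo detection reagent; luminescence was measured after 8 minutes at ambient temperature.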
SMN2 splice enh = qHTS Assay for Enhancers of SMN2 Splice Variant Expression | HEK293 SMN2-luciferase splicing reporter, luminescence, 30-36 h | Potency, µM (doses to about 46.1 µM), for the others: top-dose activity change, positive = activation, actives largely listed as activators | 210,000 compounds, 2.8% hits | AID 1458, 2008; further: % of control where 0% means no effect; nearly all actives have a fitted effect of over 55% in size
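HEK293 cells carry an SMN2 minigene-luciferase reporter in which exon 7 inclusion puts luciferase in frame. Cells were seeded at 2000 cells/well, attached for 10-12 hours, then exposed to compounds for 30-36 hours at 37C before ONE-Glo luminescence.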
FLuc counter = qHTS profiling assay for firefly luciferase inhibitor/activator using purifed enzyme and Km concentrations of substrates (counterscreen for miR-21 project); purified FLuc, Km substrates, luminescence inhibition; Potency, µM (top dose mostly 57.5 µM), for inactives: at the top dose activity change, negative = inhibition, hits mostly inhibitors; AID 588342, 2011; 360,000 compounds, 6.9% hits; Luciferin 4-monooxygenase (Photinus pyralis), P08659;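 further: plate controls were vehicle for no effect and reference inhibitor for full effect; nearly all actives have a fitted effect of over 55% in size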
Target sequence (P08659 whole entry, looked up): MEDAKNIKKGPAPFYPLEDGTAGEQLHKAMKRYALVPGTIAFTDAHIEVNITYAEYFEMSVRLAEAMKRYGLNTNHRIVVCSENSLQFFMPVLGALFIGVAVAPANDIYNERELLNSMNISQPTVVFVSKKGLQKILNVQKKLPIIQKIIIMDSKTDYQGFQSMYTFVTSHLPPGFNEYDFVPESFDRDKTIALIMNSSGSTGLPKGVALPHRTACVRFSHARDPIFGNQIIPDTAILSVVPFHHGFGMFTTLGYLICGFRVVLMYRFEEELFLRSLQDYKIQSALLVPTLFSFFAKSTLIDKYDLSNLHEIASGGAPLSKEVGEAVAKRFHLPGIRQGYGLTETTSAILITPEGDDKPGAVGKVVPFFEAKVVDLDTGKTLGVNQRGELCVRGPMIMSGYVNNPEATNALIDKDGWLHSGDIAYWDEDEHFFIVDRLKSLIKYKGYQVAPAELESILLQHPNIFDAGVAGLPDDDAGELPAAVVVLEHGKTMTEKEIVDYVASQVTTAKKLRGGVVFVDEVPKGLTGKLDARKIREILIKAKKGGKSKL
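Purified P. pyralis luciferase (10nM final) with 10uM D-luciferin and 10uM ATP (Km levels) in 50mM Tris acetate pH 7.5, 10mM Mg acetate, 0.01% Tween-20, 0.05% BSA; qHTS 6-point titration, ~60 µM downward; luminescence read.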
Rab9 promoter act = qHTS Assay for Rab9 Promoter Activators. 320,000 compounds, 2.8% hits. Huh7 Rab9 promoter-luciferase reporter, luminescence, 24 h. Potency, µM (doses to about 9.22 µM), without a hit: top-dose activation, negative = inhibition, hits mostly activators. AID 485297, 2010; further: % of control where 0% means no effect; nearly all actives have a fitted effect of over 60% in size
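Huh7 cells stably carrying a Rab9 promoter-luciferase reporter, 1500 cells per well in OP-MEM I with 10% FBS, treated with compound 24 hours at 37C. Luciferase activity read by luminescence after 10 minutes with Amplite reagent.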
NPC1 prom act = qHTS Assay for NPC1 Promoter Activators; Potency, µM (titrated, usually from 9.22 µM), for inactives: at the top dose activation, actives largely listed as activators; AID 485313, 2010; 320,000 compounds, 2.4% hits; Huh7 NPC1 promoter luciferase reporter, 24 h; further: % of control where 0% means no effect; nearly all actives have a fitted effect of over 60% in size
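Luminescence read-out of NPC1 promoter-driven luciferase in stably transfected Huh7 cells; compounds delivered in DMSO and left 24 h at 37C, 5% CO2, qHTS titration format.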
ELG1 genotoxic = qHTS screen for small molecules that induce genotoxicity in human embryonic kidney (HEK293T) cells expressing luciferase-tagged ELG1. HEK293T ELG1-luciferase reporter, luminescence, 16 h. Potency, µM (highest dose often 46 µM), inactives show at the highest dose activity change, positive = activation, most hits filed as activators. 330,000 compounds, 1.3% hits. AID 504466, 2011; further: % of control where 0% means no effect; nearly all actives have a fitted effect of over 60% in size
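Cells (2,000/well) expressing the ELG1-luciferase fusion are dosed by pin tool and kept 16 hr at 37 °C, 5% CO2. Signal comes from ONE-Glo luciferase reagent after 30 min at room temperature.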
* = called active by the depositor; ? = inconclusive; / = not tested or not shown; [ ] = dose if it differs, or a comment. An excerpt weighted towards active compounds, which were near 7.4% of everything screened. The call rests on the fitted dose curve; in most records, active means well fitted curve in the direction sought with a large enough effect; inconclusive means small, poorly fitted or top-dose-only effect, or another doubt; inactive means no such curve, though single readings can be large; an effect the other way counts as inactive or inconclusive. Potency means the concentration at half of the fitted maximal effect.

SMILES	KinaseGlo FLuc	SMN2 splice enh	FLuc counter	Rab9 promoter act	NPC1 prom act	ELG1 genotoxic
CC(C)(CNC(=O)c1sc2cc(Cl)ccc2c1Cl)N1CCOCC1	/	/	?	-4%	0%	16µM*
COC(=O)c1ccc(COc2ccc(-c3nnn(CC(=O)NC(C)(C)C)n3)cc2)cc1	-1%	14µM*	1%	-9%	-2%	?
COc1ccc(/C=N/NC(=O)c2cc(C34CC5CC(CC(C5)C3)C4)[nH]n2)cc1O	0%	-2%	15µM*	-2%	3%	?
CS(=O)(=O)c1cnc2c(-c3ccc(F)cc3)cnn2c1N	-2%	?	2.4µM*	1.1µM*	0.79µM*	?
Cc1nnc(NC(=O)CSc2ccc(-c3ccc(Cl)cc3)nn2)s1	-2%	13%	?	0%	17%	?
CC(=O)c1c(C)[nH]c(C(=O)OCC(=O)N2CCc3ccccc32)c1C	/	/	-18%	?	4µM*	6%
CCCc1cc(OC)c2c(c1)OCO2	-3%	-10%	/	/	/	/
Cc1nc2scc(-c3ccccc3)c2c(=O)n1N	-5%	8%	-1%	-1%	-1%	-7%
COc1ccccc1C(=O)Nc1ccc(OCC(=O)N2CCCCC2C)cc1 (stereo unspecified)	/	/	12µM*	0%	-5%	1%
O=C(Nc1ccccc1)c1csc(-c2ccccc2)n1	0%	2%	21µM*	16%	12%	8%
C=CCN1C(=O)/C(=C2\SC(N3CCOCC3)=NC2=O)c2cc(Br)ccc21	-5%	11%	-14%	-3%	-1%	-6%
COc1ccc(-c2nc3c(c(SCC(=O)N4CCCCC4)n2)Cc2c(CO)cnc(C)c2O3)cc1	/	/	-1%	/	/	/
N#C/C(=C\c1ccc(F)cc1)c1nc(-c2ccco2)cs1	-2%	17%	2.7µM*	?	?	?
CCN(CC)S(=O)(=O)c1nnc(NC(=O)c2ccc(C)cc2)s1	/	/	-16%	/	/	/
COC(=O)c1ccc2nccnc2c1	/	/	5%	-6%	0%	-2%
COCCn1c(C)cc(C(=O)COC(=O)Cc2n[nH]c(=O)c3ccccc23)c1C	/	/	24µM*	?	26%	9%
S=c1[nH]nc(-c2ccncc2)n1/N=C/C(Cl)=C\c1ccccc1	1%	11µM*	-8%	3.2µM*	3.5µM*	-5%
CN(C)CCNC(=O)c1ccc(Cn2c(=O)c3cccn3c3cccnc32)cc1	/	/	-1%	/	/	/
COc1ccccc1Cc1nc2ccccc2nc1SCC(=O)N1CCN(c2ccccc2)CC1	/	/	-1%	/	/	/
Cc1nc(N2CCOCC2)c2nc(-c3ccccc3)n(CCN3CCCC3)c2n1	-3%	-8%	/	/	/	/
CCOc1ccc2nc(NS(=O)(=O)Cc3ccccc3)sc2c1	1%	5%	27µM*	12%	-20%	21µM*
CCOc1ccc(-c2nc(-c3cccs3)c(CC(=O)O)s2)cc1OC	-3%	15%	3µM*	?	17%	?
COc1ccc2c(=O)cc(C(F)(F)C(F)(F)F)oc2c1	/	/	-3%	6%	4%	0%
Cn1c(CCC(=O)Nc2ccc(F)cc2)nc2cc(S(=O)(=O)N3CCOCC3)ccc21	/	/	3%	-6%	-1%	-10%
COc1ccc(C(=O)N2CCC3(CCN(C(=O)Nc4ccccc4)CC3)CC2)cc1	-1%	-20%	/	/	/	/
SMILES	KinaseGlo FLuc	SMN2 splice enh	FLuc counter	Rab9 promoter act	NPC1 prom act	ELG1 genotoxic
O=C(Nc1nccs1)c1ccc2c(=O)n3c(nc2c1)CCCCC3	/	/	11µM*	3.2µM*	2.8µM*	14%
COc1ccc(CCNc2cc(C)nc3c(-c4ccccc4)cnn23)cc1OC	0%	-29%	-7%	-1%	0%	-5%
CC1CC[C@@]2(C(=O)O)CC[C@]3(C)C(=CCC4[C@@]5(C)CCC(O)C(C)(C)C5CC[C@@]43C)C2C1C (stereo partly specified)	0%	11%	/	/	/	/
Cc1ccc(CNC(=O)CSc2n[nH]c(-c3ccc(F)cc3)n2)cc1	/	/	-20%	/	/	/
Cc1c(Cl)cccc1NC(=O)Cn1c(=O)n(Cc2ccco2)c(=O)c2sc3ccccc3c21	/	3%	0%	/	/	/
Cc1cccc(NCc2ccc(N(C)C)cc2)n1	/	/	11µM*	?	?	18µM*
O=C(Cn1c(=O)n(-c2ccccc2Cl)c(=O)c2sc3ccccc3c21)N1CCCC1	/	8%	-4%	/	/	/
COc1ccc(/C=N/Nc2nc(C(=O)O)cs2)cc1	/	/	0.67µM*	?	?	6%
CC1(c2ccccc2)NC(=O)N(CC(=O)NNC(=O)c2ccccc2)C1=O (stereo unspecified)	/	/	0%	-1%	8%	0%
O=c1c(Cl)c(Nc2cccc(Cl)c2)cnn1-c1nc2ccccc2s1	-8%	10µM*	4.8µM*	?	?	?
c1ccc(C2=NNC(=NC3CC3)SC2)cc1	4.5µM*	2.5µM*	1.3µM*	0.11µM*	?	?
O=C(Nc1nc2ccccc2[nH]1)Nc1ccccc1F	/	/	1.1µM*	?	?	1.2µM*
O=C(c1ccco1)N1CCN(C(=O)c2cn(-c3ccccc3)nc2-c2ccccc2)CC1	/	/	6µM*	3%	14%	6%
C=C1/C(=C\C=C2/CCC[C@]3(C)C([C@H](C)CCCC(C)(C)O)CC[C@@H]23)C[C@@H](O)C[C@@H]1O (stereo partly specified)	/	-8%	/	/	/	/
Cc1ccc(NC(=O)CSc2nccn2Cc2ccco2)c(C)c1	/	/	4.3µM*	0.63µM*	0.89µM*	5.2µM*
CCS(=O)(=O)c1ccccc1C(=O)N(Cc1cccnc1)c1nc2cc(C)c(C)cc2s1	/	/	21µM*	/	/	/
CCCCNC(=O)/C(C#N)=C/c1ccc2c(c1)OCCO2	-1%	14%	9.5µM*	1%	-1%	?
Fc1cccc(/C=N/Nc2ccccn2)c1	-15%	?	12µM*	3.2µM*	3.2µM*	?
COc1ccc(-n2nnnc2SCc2nc3ccccc3s2)cc1	-7%	-6%	11µM*	?	14%	16µM*
O=C(/C=C/c1ccc2c(c1)OCO2)Nc1ccc(Cl)cn1	-1%	10µM*	1.9µM*	0.56µM*	1.1µM*	2.1µM*
CCC1CCCCN1S(=O)(=O)c1ccc(NC(=O)c2cc(=O)c3c(C)cc(C)cc3o2)cc1 (stereo unspecified)	/	2%	2%	/	/	/
COc1ccc(-c2cc(C(=O)Nc3c(Cl)cccc3Cl)no2)cc1OC	/	-34%	?	/	/	/
CC(=O)c1sc2nc(C)cc(C)c2c1N	1%	?	-15%	1%	0%	-2%
COc1ccccc1C(=O)NCCn1cc(SCC(=O)Nc2ccccc2F)c2ccccc21	/	-33%	-17%	/	/	/
Cc1sc(NC(=O)Nc2ccccc2)c(C(N)=O)c1C	-3%	/	7.6µM*	2µM*	?	9%

From PubChem BioAssay
